Reference: PubChem BioAssay (NCATS)
Inconclusive results are not listed. A call without a number means that no potency is given here. Activity calls are given as the source filed them. The call rests on the fitted dose curve; in most records, active means well fitted inhibition curve with a large enough effect; inconclusive means small, poorly fitted or top-dose-only effect; inactive means no such curve, though single readings can be large or run the other way.

Assays:
[1] = tested on: Zika virus NS2B-NS3 protease (unlinked complex); assay: Primary screen GU Rhodamine qHTS for Zika virus inhibitors: Unlinked NS2B-NS3 protease assay (AID 1347159); further: nearly all actives have a fitted effect of over 60% in size
In short: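 Noncovalent NS2B hydrophilic domain/NS3 protease complex (25 nM final) in 10 mM Tris-HCl pH 8.0, 0.01% Tween 20, preincubated 15 min with compounds (up to 114 microM), then 1.5 microM Rhodamine110 substrate. Fluorescence change over 15 min fitted to 4-parameter Hill.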

[2] = tested on: Zika virus NS2B-NS3 protease (linked construct); assay: Primary screen NINDS Rhodamine qHTS for Zika virus inhibitors (AID 1347160); further: nearly all actives have a fitted effect of over 55% in size; further: potency means the concentration at half of the fitted maximal effect
In short: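 Purified NS2B-NS3 protease with the NS2B hydrophilic domain joined by a flexible linker (25 nM) in 10 mM Tris-HCl pH 8.0, 0.01% Tween 20, preincubated 15 min at RT with compound; Rhodamine110 peptide substrate 1.5 µM; fluorescence change over 15 min; 4-parameter Hill fit.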

[3] = Confirmatory screen NINDS Rhodamine qHTS for Zika virus inhibitors (AID 1347161); further: nearly all actives have a fitted effect of over 60% in size; further: potency means the concentration at half of the fitted maximal effect
In short: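 Single-chain NS2B-NS3 protease, 25 nM, pH 8.0; compounds preincubated 15 min. Activity: Rhodamine110 release from 1.5 microM substrate over 15 min, room temperature, data fitted to 4-parameter Hill.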

Row | SMILES | Potency [1] | Potency [2] | Potency [3]
1 | NC(=O)c1ccc(F)c2c1C[C@@H](N(C1CCC1)C1CCC1)CO2 | inactive | inactive | –
2 | COc1c2cc(c(O)c1OC)CCCCC(O)CCc1ccc(O)c-2c1 (centres undefined) | inactive | inactive | –
3 | CS(=O)(=O)c1ccccc1N1CCN(c2nc3c(c(=O)[nH]2)CSCC3)CC1 | inactive | inactive | –
4 | C=C[C@]1(C)C[C@@H](OC(=O)CSC2C[C@H]3CC[C@@H](C2)N3C)[C@]2(C)[C@H](C)CC[C@]3(CCC(=O)[C@H]32)[C@@H](C)[C@@H]1O (some centres undefined) | inactive | inactive | –
5 | COc1ccc(CCc2nc3cc(-c4c(C)noc4C)ccc3n2C[C@H](C)N2CCOCC2)cc1Cl | inactive | inactive | –
6 | Cc1cc(OCCN2CCOCC2)nn1-c1ccc2ccccc2c1 | inactive | inactive | –
7 | CN1C(=O)N(c2cc(Cl)cc(Cl)c2)C(=O)[C@@]1(C)Cc1ccc(Br)cc1 | inactive | inactive | –
8 | C/C(=C\C(=O)C(C)C1CCC2C3=C(CCC21C)C1(C)CCC(=O)C(C)(C)C1(O)CC3)C(C)(C)O (centres undefined) | – | 14.1 µM (active) | –
9 | Cn1cc(-c2c[nH]c3ncnc(N4CCOCC4)c23)cn1 | inactive | – | inactive
10 | O=C(CCCCC1CCCCC1)N1CCC(c2cnc[nH]2)CC1 | inactive | inactive | –
11 | COC(=O)[C@]1(C)CCC[C@@]2(C)[C@@H]3CC[C@@H]4C[C@@]3(CC[C@@H]21)C[C@H]4C(=O)O | inactive | inactive | –
12 | C[C@H]1[C@H](C)CC[C@]2(C(=O)O)CC[C@]3(C(=O)O)C(=CCC4[C@@]5(C)CC[C@H](O[C@@H]6O[C@@H](C)[C@H](O)[C@@H](O)[C@H]6O)C(C)(C)C5CC[C@]43C)[C@H]12 (some centres undefined) | inactive | inactive | –
13 | CC(C)=CC[C@H]1O[C@]2(O)C([C@H]3CCC4[C@@]5(C)CC[C@H](O[C@@H]6O[C@H](CO)[C@H](O)[C@H](O[C@@H]7O[C@H](CO)[C@@H](O)[C@H](O)[C@H]7O)[C@H]6O[C@@H]6O[C@@H](C)[C@H](O)[C@@H](O)[C@H]6O)C(C)(C)C5CC[C@@]4(C)[C@]3(C)[C@H]2O)[C@@]1(C)O (some centres undefined) | inactive | inactive | –
14 | COc1cn(-c2ccc(-n3cccn3)cc2F)nc(-c2ccnn2-c2ccccc2)c1=O | inactive | inactive | –
15 | CC(C)c1c(NC(=O)Nc2ccc(Cl)cc2)c(=O)n(-c2ccccc2)n1C | inactive | inactive | –
16 | COc1ccc(/C=C/C(=O)O[C@@H]2[C@@H](O)[C@@H](O)[C@H](O[C@H]3[C@@H]4C=CO[C@@H](O[C@@H]5O[C@H](CO)[C@@H](O)[C@H](O)[C@H]5O)[C@@H]4[C@@]4(CO)O[C@@H]34)O[C@H]2C)cc1 | inactive | inactive | –
17 | CC(=O)O[C@@]1(C)[C@@H]2CC(=C(C)C)C(=O)C[C@@]2(C)CC[C@H]1OC(=O)C1(C)OC1C (some centres undefined) | inactive | inactive | –
18 | COc1cc2c(c(OC)c1O)C(c1ccc(O)cc1)C1C(=O)OC3C(COC(=O)C1=C2)OC(CO)(OC1OC(COC(=O)/C=C/c2ccc(OC4OC(C)C(O)C(O)C4O)cc2)C(O)C(O)C1O)C3O (centres undefined) | inactive | – | 7.44 µM (active)
19 | COC(O)(CC(C)C)C1Oc2cc(C)[nH]c(=O)c2O1 (centres undefined) | inactive | inactive | –
20 | Cc1ccccc1-c1cc(N2CCN(C)CC2)ncc1N(C)C(=O)C(C)(C)c1cc(C(F)(F)F)cc(C(F)(F)F)c1 | inactive | inactive | –
